Reference: the supplement of paper PMC10849652
Of roughly 8,800 targets only a part is listed; those with a hit were picked by preference. About 0.5% of all pairs of compound and target were hits. Values without a mark were called inactive.

What was measured:
Test in all cases: log2 fold change, soluble protein after heating vs DMSO (PISA); higher = thermal stabilisation; K562 lysate, 10 uM; active = over 0.2 and 3.5 SD of the protein, either way, in both replicates (recomputed)
[1] = compound: NCC(=O)Nc1ccc(-n2nc(C(F)(F)F)cc2-c2ccc3c(ccc4ccccc43)c2)cc1
In short: (§1)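 A 30 min treatment with 10 μM compound was applied to crude K562 extract at 1 mg/mL protein in PBS pH 7.4 with 1 mM MgCl2. Heating for 3 min spanned 48°C-58°C, after which aliquots were pooled, adjusted to 0.5% NP-40 at 4°C and spun at 21,000xg for 90 min. TMTpro 16plex LC-MS/MS of the supernatant, with channel sums equalised, gave values recorded as log-two fold change in thermal stability against solvent controls, from duplicates.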

vorinostat = compound: O=C(CCCCCCC(=O)Nc1ccccc1)NO [vorinostat]
In short: as §1

silmitasertib = compound: O=C(O)c1ccc2c(c1)nc(Nc1cccc(Cl)c1)c1ccncc12 [silmitasertib]
In short: as §1

entospletinib = compound: c1cn2cc(-c3ccc4cn[nH]c4c3)nc(Nc3ccc(N4CCOCC4)cc3)c2n1 [entospletinib]
In short: as §1

[2] = compound: O=C1NC(=O)C(c2cnc3ccccn23)=C1c1cn2c3c(cc(F)cc13)CN(C(=O)N1CCCCC1)CC2
In short: as §1

Sequence of UniProt Q9BUK0 (Q9BUK0 whole entry, looked up): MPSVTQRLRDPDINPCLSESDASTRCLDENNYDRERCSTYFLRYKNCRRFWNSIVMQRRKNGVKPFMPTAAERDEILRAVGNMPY
Sequence of UniProt Q9UQ88 (Q9UQ88 whole entry, looked up): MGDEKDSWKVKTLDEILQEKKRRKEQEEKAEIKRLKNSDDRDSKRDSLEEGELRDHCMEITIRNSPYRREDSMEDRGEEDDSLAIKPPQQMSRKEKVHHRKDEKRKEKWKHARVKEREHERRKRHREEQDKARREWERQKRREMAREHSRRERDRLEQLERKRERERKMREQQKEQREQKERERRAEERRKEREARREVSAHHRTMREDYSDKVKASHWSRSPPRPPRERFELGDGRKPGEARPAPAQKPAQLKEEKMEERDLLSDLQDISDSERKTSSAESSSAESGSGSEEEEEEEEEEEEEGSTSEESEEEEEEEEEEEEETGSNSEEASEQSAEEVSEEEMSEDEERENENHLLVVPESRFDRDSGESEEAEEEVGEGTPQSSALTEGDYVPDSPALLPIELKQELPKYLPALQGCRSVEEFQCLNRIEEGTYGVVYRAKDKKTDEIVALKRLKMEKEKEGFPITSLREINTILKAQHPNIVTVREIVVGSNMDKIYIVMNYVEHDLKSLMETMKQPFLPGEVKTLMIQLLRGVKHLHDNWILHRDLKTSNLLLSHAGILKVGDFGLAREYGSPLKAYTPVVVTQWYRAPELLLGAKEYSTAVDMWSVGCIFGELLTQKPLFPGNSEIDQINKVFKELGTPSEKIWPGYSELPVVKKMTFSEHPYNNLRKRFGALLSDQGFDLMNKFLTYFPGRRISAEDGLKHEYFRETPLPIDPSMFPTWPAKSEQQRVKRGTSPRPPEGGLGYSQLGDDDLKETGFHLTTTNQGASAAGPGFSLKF
Sequence of UniProt Q8TCD1 (Q8TCD1 whole entry, looked up): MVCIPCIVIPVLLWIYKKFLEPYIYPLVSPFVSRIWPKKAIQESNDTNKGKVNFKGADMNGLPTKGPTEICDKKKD
Sequence of UniProt Q96L58 (Q96L58 whole entry, looked up): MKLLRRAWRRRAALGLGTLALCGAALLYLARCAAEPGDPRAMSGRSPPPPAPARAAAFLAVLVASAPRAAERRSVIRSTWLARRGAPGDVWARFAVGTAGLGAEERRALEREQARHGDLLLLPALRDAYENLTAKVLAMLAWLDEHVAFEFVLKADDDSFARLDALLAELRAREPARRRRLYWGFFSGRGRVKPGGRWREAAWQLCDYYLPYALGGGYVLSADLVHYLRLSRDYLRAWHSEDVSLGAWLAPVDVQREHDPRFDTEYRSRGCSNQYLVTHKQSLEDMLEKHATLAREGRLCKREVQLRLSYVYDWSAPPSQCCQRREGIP
Sequence of UniProt Q8N4J0 (Q8N4J0 whole entry, looked up): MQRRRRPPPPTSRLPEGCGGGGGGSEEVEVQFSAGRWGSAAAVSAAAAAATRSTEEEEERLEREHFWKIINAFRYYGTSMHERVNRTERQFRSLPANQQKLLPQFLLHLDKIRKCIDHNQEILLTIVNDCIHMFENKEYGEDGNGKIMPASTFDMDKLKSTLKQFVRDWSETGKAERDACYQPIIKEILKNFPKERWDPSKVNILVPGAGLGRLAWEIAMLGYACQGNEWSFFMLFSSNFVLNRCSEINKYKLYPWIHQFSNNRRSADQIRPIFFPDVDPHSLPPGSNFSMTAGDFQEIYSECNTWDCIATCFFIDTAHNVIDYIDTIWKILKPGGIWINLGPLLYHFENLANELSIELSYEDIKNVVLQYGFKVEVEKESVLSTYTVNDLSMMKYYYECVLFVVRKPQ
Sequence of UniProt Q12983 (Q12983 whole entry, looked up): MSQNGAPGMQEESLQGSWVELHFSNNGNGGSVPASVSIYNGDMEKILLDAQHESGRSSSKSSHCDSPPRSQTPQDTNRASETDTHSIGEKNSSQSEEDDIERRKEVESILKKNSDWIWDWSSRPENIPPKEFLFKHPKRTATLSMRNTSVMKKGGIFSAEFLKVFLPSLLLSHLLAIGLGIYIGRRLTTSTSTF
Sequence of UniProt Q9Y297 (Q9Y297 whole entry, looked up): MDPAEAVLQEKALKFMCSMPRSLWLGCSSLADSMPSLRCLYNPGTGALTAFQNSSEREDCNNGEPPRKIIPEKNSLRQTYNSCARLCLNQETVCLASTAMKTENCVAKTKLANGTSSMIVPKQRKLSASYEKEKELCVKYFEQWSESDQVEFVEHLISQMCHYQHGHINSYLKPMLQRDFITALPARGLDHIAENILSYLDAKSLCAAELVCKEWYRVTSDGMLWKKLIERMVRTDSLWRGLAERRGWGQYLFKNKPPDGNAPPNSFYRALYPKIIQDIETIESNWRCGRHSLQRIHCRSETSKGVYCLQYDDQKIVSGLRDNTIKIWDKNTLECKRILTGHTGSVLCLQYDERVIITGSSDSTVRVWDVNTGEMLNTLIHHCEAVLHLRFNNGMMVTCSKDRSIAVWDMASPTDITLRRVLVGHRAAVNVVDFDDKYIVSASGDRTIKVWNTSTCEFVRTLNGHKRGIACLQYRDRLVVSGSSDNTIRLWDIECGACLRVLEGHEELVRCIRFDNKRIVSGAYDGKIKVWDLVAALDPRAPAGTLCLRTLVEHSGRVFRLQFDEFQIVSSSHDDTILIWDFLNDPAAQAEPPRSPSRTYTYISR
Sequence of UniProt Q6ZU80 (Q6ZU80 whole entry, looked up): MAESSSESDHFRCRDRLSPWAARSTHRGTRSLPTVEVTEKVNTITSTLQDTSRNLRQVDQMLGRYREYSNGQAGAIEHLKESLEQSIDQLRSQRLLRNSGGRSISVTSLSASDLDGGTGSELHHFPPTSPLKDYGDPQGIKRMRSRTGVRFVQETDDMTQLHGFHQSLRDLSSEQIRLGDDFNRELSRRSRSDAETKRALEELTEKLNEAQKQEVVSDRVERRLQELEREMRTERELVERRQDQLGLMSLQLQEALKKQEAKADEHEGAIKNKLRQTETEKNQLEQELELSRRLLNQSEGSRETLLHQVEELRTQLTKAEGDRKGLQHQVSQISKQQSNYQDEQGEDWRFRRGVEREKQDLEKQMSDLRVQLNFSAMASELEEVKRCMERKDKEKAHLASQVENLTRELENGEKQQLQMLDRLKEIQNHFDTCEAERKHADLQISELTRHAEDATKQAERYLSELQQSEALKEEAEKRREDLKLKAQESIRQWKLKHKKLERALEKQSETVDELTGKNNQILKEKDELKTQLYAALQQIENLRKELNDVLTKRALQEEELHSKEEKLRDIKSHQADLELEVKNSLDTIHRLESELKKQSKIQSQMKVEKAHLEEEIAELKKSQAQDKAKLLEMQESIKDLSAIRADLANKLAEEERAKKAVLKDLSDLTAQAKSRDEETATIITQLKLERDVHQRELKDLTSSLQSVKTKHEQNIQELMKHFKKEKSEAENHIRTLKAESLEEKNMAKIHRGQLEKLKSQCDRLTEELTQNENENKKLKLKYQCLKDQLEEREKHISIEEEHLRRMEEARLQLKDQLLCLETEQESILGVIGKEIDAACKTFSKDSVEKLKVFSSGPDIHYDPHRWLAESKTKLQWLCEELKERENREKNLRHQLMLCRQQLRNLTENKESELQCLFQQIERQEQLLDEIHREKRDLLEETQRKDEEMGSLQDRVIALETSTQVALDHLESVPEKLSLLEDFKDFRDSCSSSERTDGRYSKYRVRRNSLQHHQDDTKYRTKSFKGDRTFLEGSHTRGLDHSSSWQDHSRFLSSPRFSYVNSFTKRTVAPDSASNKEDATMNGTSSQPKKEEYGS
Sequence of UniProt Q16581 (Q16581 whole entry, looked up): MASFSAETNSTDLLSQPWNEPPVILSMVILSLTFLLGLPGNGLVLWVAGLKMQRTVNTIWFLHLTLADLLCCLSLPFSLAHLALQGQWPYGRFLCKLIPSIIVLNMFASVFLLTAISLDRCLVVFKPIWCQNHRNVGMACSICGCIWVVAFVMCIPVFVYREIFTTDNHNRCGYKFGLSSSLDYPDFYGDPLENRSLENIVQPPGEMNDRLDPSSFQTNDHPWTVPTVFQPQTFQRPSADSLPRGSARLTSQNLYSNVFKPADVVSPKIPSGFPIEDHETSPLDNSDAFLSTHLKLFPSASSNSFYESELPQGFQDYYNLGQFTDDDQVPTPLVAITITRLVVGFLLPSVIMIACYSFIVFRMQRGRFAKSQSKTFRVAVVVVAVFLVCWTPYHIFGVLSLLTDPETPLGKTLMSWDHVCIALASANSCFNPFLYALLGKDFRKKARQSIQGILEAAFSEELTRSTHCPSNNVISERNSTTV
Sequence of UniProt Q9UNH5 (Q9UNH5 whole entry, looked up): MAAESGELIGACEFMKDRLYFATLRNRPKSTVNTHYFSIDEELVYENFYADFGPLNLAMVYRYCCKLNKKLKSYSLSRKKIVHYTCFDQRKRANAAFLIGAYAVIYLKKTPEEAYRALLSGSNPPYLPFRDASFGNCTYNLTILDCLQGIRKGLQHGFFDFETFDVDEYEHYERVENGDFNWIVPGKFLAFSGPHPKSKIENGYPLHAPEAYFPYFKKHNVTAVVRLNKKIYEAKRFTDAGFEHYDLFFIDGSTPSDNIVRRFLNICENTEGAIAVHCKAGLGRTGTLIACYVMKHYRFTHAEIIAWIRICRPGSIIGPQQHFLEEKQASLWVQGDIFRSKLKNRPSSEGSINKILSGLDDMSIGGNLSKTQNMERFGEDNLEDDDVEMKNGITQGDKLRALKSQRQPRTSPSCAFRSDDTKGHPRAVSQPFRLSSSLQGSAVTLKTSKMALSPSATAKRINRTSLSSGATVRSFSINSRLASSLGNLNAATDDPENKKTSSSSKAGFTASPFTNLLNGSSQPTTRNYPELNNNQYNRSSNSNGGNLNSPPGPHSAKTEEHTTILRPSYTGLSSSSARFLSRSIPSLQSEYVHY

Q: With BTRC (UniProt Q9Y297) as the target, how does the log2 fold change [1] read?
A: 0.03

Q: And the log2 fold change (vorinostat)?
A: -0.342 (active)

Q: And the log2 fold change (silmitasertib)?
A: 0.035

Q: What about the log2 fold change (entospletinib) of the same target?
A: -0.004

Q: How did the log2 fold change (entospletinib) turn out when CHD4, A0A2R8Y521 was run?
A: -0.313

Q: Which log2 fold change (vorinostat) does the source give for CDK11A (UniProt Q9UQ88) here?
A: -0.329

Q: What about the log2 fold change (silmitasertib) of the same target?
A: 0.049

Q: And the log2 fold change [2]?
A: -0.012

Q: Which results are given for BRAF, A0A2R8Y8E0?
A: log2 fold change [1]: 0.017; log2 fold change (entospletinib): -0.082

Q: For CDAN1 (UniProt H3BPZ6), which log2 fold change [2] is on record?
A: 0.006

Q: How did the log2 fold change [2] turn out when CDC14A isoform 2 (UniProt Q9UNH5) was run?
A: -0.11

Q: How did the log2 fold change [1] turn out when CEP128 (UniProt Q6ZU80) was run?
A: 0.017

Q: And the log2 fold change (entospletinib)?
A: -0.081

Q: Which results are given for C18orf32 (UniProt Q8TCD1)?
A: log2 fold change [1]: 0.004; log2 fold change (vorinostat): -0.486 (active); log2 fold change (silmitasertib): -0.021; log2 fold change [2]: 0.017; log2 fold change (entospletinib): -0.071

Q: For C3AR1 (UniProt Q16581), which log2 fold change [2] is on record?
A: -0.013

Q: What does the source list for BNIP3 (UniProt Q12983)?
A: log2 fold change (vorinostat): 0.066; log2 fold change (silmitasertib): -0.08; log2 fold change [2]: -0.048; log2 fold change (entospletinib): -0.031

Q: Which results are given for CHCHD7 isoform 4 (UniProt Q9BUK0)?
A: log2 fold change [1]: -0.031; log2 fold change [2]: -0.066; log2 fold change (entospletinib): 0.008

Q: Which log2 fold change (vorinostat) does the source give for B3GALT6 (UniProt Q96L58) here?
A: 0.218

Q: And the log2 fold change (silmitasertib)?
A: -0.029

Q: What about the log2 fold change [2] of the same target?
A: 0.071

Q: Which log2 fold change [1] does the source give for CARNMT1 (UniProt Q8N4J0) here?
A: 0.005

Q: What about the log2 fold change (vorinostat) of the same target?
A: 0.027

Q: And the log2 fold change (silmitasertib)?
A: 0.008

Q: And the log2 fold change [2]?
A: -0.028

Q: What about the log2 fold change (entospletinib) of the same target?
A: -0.039
